Measurements from paper PMC12136788.
Over roughly 24,000 sequences, “enrichment r” has its median near 0.99; the highest 2% begin near 3.7. The entries come from a sample that favours the highest values as a whole.

T1: UNK ZnF1-3 (human, UniProt Q9C0B0 31-174)
T1 sequence: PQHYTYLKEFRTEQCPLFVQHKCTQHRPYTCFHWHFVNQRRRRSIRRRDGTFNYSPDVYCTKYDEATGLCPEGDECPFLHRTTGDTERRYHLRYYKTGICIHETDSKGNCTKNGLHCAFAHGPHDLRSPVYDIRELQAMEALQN

B1: chr8:117878989:117878990:-_ENSG00000164754_ENST00000297338|hu_hu|hu_hu_hu_mus_True|68_98 (ssRNA)
RNA: GGGAGUUCUACAGUCCGACGAUCCCAGAGGCCCUCGUUUACUGAGAACAAAAUGUGCGUAGAACAUUGUUCUGGCUUGCUAUGAAAUAAGAAGAAACCUGGAUCUCGGCGGGGAGCCGGGAGGGGUGGGUGGCCCGGGGAGGGCAACAGAGGAUUGAGCAUCA
B2: chr10:79719409:79719410:+_ENSMUSG00000020153_ENSMUST00000020361|mus_mus|FALSE|FALSE (ssRNA)
RNA: GGGAGUUCUACAGUCCGACGAUCCCAGAUCUUCAGCUUCUGUUCACGCUUGAUCUUCCGUUGCAGCUGCAAGAUGCCAUAAAGGAGUGCUUCGGCCGUGGGCGGGCAGCCUGGCACAUAGAUGUCCACUGGCACAAUGCGGUCCAACAGAGGAUUGAGCAUCA
B3: chr7:149068622:149068623:-_ENSMUSG00000025139_ENSMUST00000001950|mus_hu|mus_mus_mus_hu_False|38_48 (ssRNA)
RNA: GGGAGUUCUACAGUCCGACGAUCGUGAGGCCUCUGAGUGUGGCUUGUGGUCUGUCCUGGGUUAGAGUUGUUAAUAUCACGGAACAUACCACUUAAGGAGGUUCUGCCCCGCCUGACACCUUCAUUCCCAAUGGAGAAGAAAUCCAACAGAGGAUUGAGCAUCA
B4: chr7:54823571:54823572:-_ENSG00000132432_ENST00000352861|hu_mus|hu_hu_hu_mus_False|48_88 (ssRNA)
RNA: GGGAGUUCUACAGUCCGACGAUCUCCCAUGAUAGCAAAUCCUAUAGCUGUUGCCAUGGCAAUCUUCUGGAAUUCUUUUCUGUCGGGUUUAGUGCAUCUUUUAACCAGCCGAAUUGAGUCCUUUACAAACUGCCGGCUGGGCUCCAACAGAGGAUUGAGCAUCA
B5: 55316162_55316282_4585_3pUTR_ENSMUSG00000018583_ENSMUST00000018727|mouse|control|control (ssRNA)
RNA: GGGAGUUCUACAGUCCGACGAUCUGACAACAGGGACUCCUGCCUAAGAGUAUCUUGCUGCUCUUCCAGGACAUAAGUUCGAUUCCCAGCACCUGUGUAGGAGGGCUCACUCACCUGUAACUCCAGCUCCAAGGGGCCACAGGCCAACAGAGGAUUGAGCAUCA
B6: chr17:56739783:56739784:+_ENSMUSG00000071054_ENSMUST00000095224|mus_mus|FALSE|FALSE (ssRNA)
RNA: GGGAGUUCUACAGUCCGACGAUCAUAUCUGCUAAACAGGUUCUUCAGAUCCGUGGCUCUGGUUGUAGACGAAAGGCCACUAACCCAGAAAUUCCUACCACAGCUGCUGCGACCCUUCUCUUCUCGGGAAAGCCUUUUUGUAUCCAACAGAGGAUUGAGCAUCA

These binders were tested against T1, UNK ZnF1-3 (assay: nsRBNS (natural sequence RNA bind-n-seq); RBNS binding buffer (assumed for nsRBNS): 25 mM Tris pH 7.5, 150 mM KCl, 3 mM MgCl2, 0.01% Triton X-100, 500 ug/ml BSA, 20 U/ml SUPERase-In, 4 C; UNK is unkempt and MSI1 is Musashi-1; names of the RNAs are library labels; protein concentration not given here; high values mean tight binding).

Binder	binding signal
B1	2.44 enrichment R
B2	0.695 enrichment R
B3	0.716 enrichment R
B4	0.587 enrichment R
B5	0.768 enrichment R
B6	0.796 enrichment R
